Records with an inconclusive call do not appear. Calls of active or inactive are those of the source. Unless noted, the call rests on the fitted dose curve; in most records, active means well fitted curve in the direction sought with a large enough effect in the repeat runs; inconclusive means weak or mixed curves; inactive means no such curve, though single readings can be large; an effect the other way counts as inactive or inconclusive.
How the values were obtained:
[1] = qHTS RealTime-Glo MT Cell Viability Assay in HEK293 cells - 0 hour (AID 1224880); further: nearly all actives have a fitted effect of over 45% in size; further: potency means the concentration at half of the fitted maximal effect
Outline: (§1)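 Tox21 screen in HEK293 using RealTime-Glo MT chemistry, with cells and reagent co-dispensed. Luminescence proportional to viable cell number was captured at intervals during 40 h compound exposure at 37 C.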

[2] = A CellTox Green Cytotoxicity Assay to monitor cytotoxicity in HEK293 cells - 32 hour (AID 1224881); further: nearly all actives have a fitted effect of over 40% in size; further: potency means the concentration at half of the fitted maximal effect
Outline: (§2)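 Seeding of HEK293 cells together with cytotoxicity dye preceded a 5 h incubation at 37 C/5% CO2. Test compounds in DMSO were then added and fluorescence monitored across 40 h.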

[3] = A CellTox Green Cytotoxicity Assay to monitor cytotoxicity in HepG2 cells - 0 hour (AID 1224882); further: nearly all actives have a fitted effect of over 35% in size
Outline: (§3)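 Nonlytic assay: viable cells exclude the dye, so fluorescence scales with cell death. HepG2 at 600 cells/well, compounds added after 5 h, signal read across 40 h.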

[4] = A CellTox Green Cytotoxicity Assay to monitor cytotoxicity in HepG2 cells - 32 hour (AID 1224883); further: nearly all actives have a fitted effect of over 50% in size; further: potency means the concentration at half of the fitted maximal effect
Outline: as §3

[5] = A CellTox Green Cytotoxicity Assay to monitor cytotoxicity in HEK293 cells - 8 hour (AID 1224884); further: nearly all actives have a fitted effect of over 35% in size; further: potency means the concentration at half of the fitted maximal effect
Outline: as §2

[6] = qHTS RealTime-Glo MT Cell Viability Assay in HepG2 cells - 16 hour (AID 1224885); further: nearly all actives have a fitted effect of over 50% in size
Outline: (§4)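 Tox21 10K library screened in qHTS format on HepG2 cells carrying RealTime-Glo reagents. Compounds were added after a 5 h preincubation, and the luminescent signal from continuous culture was measured repeatedly during 40 h treatment.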

[7] = qHTS RealTime-Glo MT Cell Viability Assay in HEK293 cells - 24 hour (AID 1224886); further: nearly all actives have a fitted effect of over 50% in size; further: potency means the concentration at half of the fitted maximal effect
Outline: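 Luminescence generated by NanoLuc from substrate produced by living HEK293 cells served as the viability signal. Each value reflects the reading at its stated time point during continuous 40 h compound exposure at 37 C.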

[8] = qHTS RealTime-Glo MT Cell Viability Assay in HEK293 cells - 8 hour (AID 1224887); further: nearly all actives have a fitted effect of over 50% in size; further: potency means the concentration at half of the fitted maximal effect
Outline: as §1

[9] = qHTS RealTime-Glo MT Cell Viability Assay in HepG2 cells - 0 hour (AID 1224889); further: nearly all actives have a fitted effect of over 50% in size
Outline: as §4

[10] = A CellTox Green Cytotoxicity Assay to monitor cytotoxicity in HepG2 cells - 8 hour (AID 1224890); further: nearly all actives have a fitted effect of over 45% in size
Outline: as §3

[11] = qHTS assay to identify small molecule antagonists of the estrogen receptor alpha (ER-alpha) signaling pathway using the BG1 cell line in the presence of 0.1 nM 17-beta-estradiol - cell viability counter screen (AID 1259241); further: nearly all actives have a fitted effect of over 40% in size
Outline: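 Live-cell protease activity (CellTiter-Fluor fluorescence, 30 min) was read in the same wells after VM7Luc4E2 cells had been exposed to compounds with 0.1 nM 17beta-estradiol for 22 hr at 37C.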

[12] = qHTS assay to identify small molecule antagonists of the androgen receptor (AR) signaling pathway using the MDA cell line in the presence of 0.5 nM R1881 - cell viability counter screen (AID 1259242); further: nearly all actives have a fitted effect of over 45% in size
Outline: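 R1881 at 0.5 nM final stimulated MDA-kb2 cells during 16 hr compound treatment at 37C. Cytotoxicity read: CellTiter-Fluor fluorescence after 30 min.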

[13] = target: Estrogen receptor (Homo sapiens) (UniProt P03372); assay: qHTS assay to identify small molecule antagonists of the estrogen receptor alpha (ER-alpha) signaling pathway using the BG1 cell line in the presence of 0.1 nM 17-beta-estradiol (AID 1259244); further: nearly all actives have a fitted effect of over 50% in size; further: potency means the concentration at half of the fitted maximal effect
Outline: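 VM7Luc4E2; 4xERE-luciferase; 0.1 nM E2 final; 22 h co-incubation, 37C; ONE-Glo luminescence after 30 min at room temperature.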

[14] = qHTS assay to identify small molecule HDAC inhibitors (AID 1259364); further: potency means the concentration at half of the fitted maximal effect;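 further: wild-type HCT-116 cells with endogenous class I/II HDAC activity; nearly all actives have a fitted effect of over 45% in size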
Outline: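 Relative class I and II HDAC activity is taken from the luminogenic signal in HCT-116 cells, with compound exposure 2 hr and reagent development 30 min at room temperature.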

[15] = qHTS assay to identify small molecule HDAC inhibitors - cell viability counter screen (AID 1259365)
Outline: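 HCT-116 (wild type), 1,500 cells/well, overnight 37C/5% CO2; compound in DMSO 2hr; CellTiter-Glo 30min RT; luminescence read.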

[16] = qHTS assay to identify small molecule agonists of the sonic hedgehog signaling (Shh) pathway - cell viability counter screen (AID 1259366); further: nearly all actives have a fitted effect of over 50% in size; further: potency means the concentration at half of the fitted maximal effect
Outline: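 CellTiter-Fluor fluorescence read-out, 1 hr at 37C, added after 23hr compound exposure. Cells: 3T3 Gli1-Luc, an NIH/3T3 clone with stably integrated Gli1-Luc reporter, plated 4hr before compound.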

[17] = qHTS assay to identify small molecule antagonists of the sonic hedgehog signaling (Shh) pathway - cell viability counter screen (AID 1259367); further: nearly all actives have a fitted effect of over 55% in size; further: potency means the concentration at half of the fitted maximal effect
Outline: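 NIH/3T3-derived Gli1-Luc reporter cells (2,000 per well) rested 4 hr at 37 C, then received DMSO compounds plus conditioned medium. After 23 hr of treatment, CellTiter-Fluor was added for 1 hr at 37C and fluorescence read.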

[18] = A CellTox Green Cytotoxicity Assay to monitor cytotoxicity in HEK293 cells - 16 hour (AID 1224888); further: nearly all actives have a fitted effect of over 35% in size
Outline: as §2

[19] = target: Androgen receptor (Homo sapiens) (UniProt P10275); assay: qHTS assay to identify small molecule antagonists of the androgen receptor (AR) signaling pathway using the MDA cell line in the presence of 0.5 nM R1881 (AID 1259243); further: nearly all actives have a fitted effect of over 50% in size; further: potency means the concentration at half of the fitted maximal effect
Outline: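 We exposed MDA-kb2 cells to compounds under 0.5 nM R1881 stimulation for 16 hr at 37C and quantified MMTV-driven luciferase by luminescence.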

[20] = qHTS assay to identify small molecule phospholipidosis (PLD) inducers (AID 1259344; active means well fitted curve in the direction sought with a large enough effect; an effect the other way counts as inactive or inconclusive)
Outline: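 HepG2 cells on collagen I, attached 4 h at 37 C, were co-treated with compound and LipidTOX Red dye for 24 h at 37 C, then fixed with paraformaldehyde plus Hoechst 33342 and imaged by high-content microscopy for phospholipid accumulation.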

Measured: Potency

Chain of Estrogen receptor (Homo sapiens) (P03372 whole entry, looked up): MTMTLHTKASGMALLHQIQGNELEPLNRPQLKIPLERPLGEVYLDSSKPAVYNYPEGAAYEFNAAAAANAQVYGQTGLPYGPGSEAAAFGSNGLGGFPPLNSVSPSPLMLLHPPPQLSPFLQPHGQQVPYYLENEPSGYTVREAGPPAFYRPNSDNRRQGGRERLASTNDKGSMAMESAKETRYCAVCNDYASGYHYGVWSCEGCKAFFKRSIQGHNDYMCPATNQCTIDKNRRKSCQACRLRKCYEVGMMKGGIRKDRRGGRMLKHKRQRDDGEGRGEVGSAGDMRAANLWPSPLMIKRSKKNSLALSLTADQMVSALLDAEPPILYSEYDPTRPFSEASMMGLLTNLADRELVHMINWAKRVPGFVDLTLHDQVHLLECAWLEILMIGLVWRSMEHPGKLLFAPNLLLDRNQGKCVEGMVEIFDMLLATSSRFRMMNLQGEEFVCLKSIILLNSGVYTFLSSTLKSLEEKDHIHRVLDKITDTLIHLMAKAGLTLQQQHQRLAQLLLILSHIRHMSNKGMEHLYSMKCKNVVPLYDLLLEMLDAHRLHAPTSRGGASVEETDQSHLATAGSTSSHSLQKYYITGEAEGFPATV
Chain of Androgen receptor (Homo sapiens) (P10275 whole entry, looked up): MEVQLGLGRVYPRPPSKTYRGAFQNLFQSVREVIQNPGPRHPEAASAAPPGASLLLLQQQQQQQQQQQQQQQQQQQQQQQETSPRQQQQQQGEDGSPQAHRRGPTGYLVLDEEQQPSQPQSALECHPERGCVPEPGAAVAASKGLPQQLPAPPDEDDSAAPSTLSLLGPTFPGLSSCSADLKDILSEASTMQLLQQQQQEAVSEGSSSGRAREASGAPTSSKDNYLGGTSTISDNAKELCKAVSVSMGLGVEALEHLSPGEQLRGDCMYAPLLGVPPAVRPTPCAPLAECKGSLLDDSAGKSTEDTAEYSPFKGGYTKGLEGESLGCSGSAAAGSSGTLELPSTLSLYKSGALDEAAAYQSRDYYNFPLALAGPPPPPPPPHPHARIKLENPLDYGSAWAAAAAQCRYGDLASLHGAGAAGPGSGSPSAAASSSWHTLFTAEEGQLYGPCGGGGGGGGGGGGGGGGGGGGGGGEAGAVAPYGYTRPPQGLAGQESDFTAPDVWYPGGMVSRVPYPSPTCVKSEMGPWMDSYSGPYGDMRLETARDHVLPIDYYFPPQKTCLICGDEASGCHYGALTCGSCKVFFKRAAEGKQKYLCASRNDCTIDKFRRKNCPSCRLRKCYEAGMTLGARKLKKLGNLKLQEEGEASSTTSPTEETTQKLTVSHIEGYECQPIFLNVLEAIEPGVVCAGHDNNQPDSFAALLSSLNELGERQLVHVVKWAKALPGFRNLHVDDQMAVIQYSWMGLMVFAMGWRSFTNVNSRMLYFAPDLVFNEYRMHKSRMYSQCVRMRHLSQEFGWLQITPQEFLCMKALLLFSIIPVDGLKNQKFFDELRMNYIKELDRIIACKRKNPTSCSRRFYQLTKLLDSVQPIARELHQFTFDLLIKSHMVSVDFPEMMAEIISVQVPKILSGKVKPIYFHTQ

C=C(C#N)CCC#N
not listed: [18] | [19] | [20]
inactive: all other assays above

CCOP(=S)(OCC)SCSCC
not listed: [9] | [19] | [20]
inactive: all other assays above

O=[N+]([O-])c1cc(C(F)(F)F)cc([N+](=O)[O-])c1Cl
active: [8] 43.8 µM | [16] 30.8 µM | [17] 24.4 µM
not listed: [7] | [14] | [19] | [20]
inactive: all other assays above

O=C(O)C1(c2ccc3c(c2)OC[C@H](Cc2ccc(-c4ccccc4)cc2)[C@H]3O)CCCC1
active: [2] 34.7 µM | [4] 43.6 µM | [5] 19.5 µM
not listed: [7] | [8] | [13] | [18] | [19] | [20]
inactive: all other assays above

O=C(Nc1ccccc1)Nc1cnns1
active: [7] 24.5 µM | [14] 30.6 µM
not listed: [8] | [11] | [13] | [19] | [20]
inactive: all other assays above

Cl/C=C\C[N+]12CN3CN(CN(C3)C1)C2
not listed: [7] | [18] | [19] | [20]
inactive: all other assays above

O=C(O)c1ccccc1C(=O)Nc1cccc2ccccc12
not listed: [7] | [11] | [13] | [18] | [19] | [20]
inactive: all other assays above

CS/C(C)=N/OC(=O)N(C)SN(C)C(=O)O/N=C(\C)SC
inactive: [1] | [3] | [9] | [19] | [13] | [14] | [15] | [17]
active: [2] 54.9 µM | [4] 54.9 µM | [7] 49 µM | [8] 43.6 µM | [16] 54.5 µM

CCCN(CC1CC1)c1c([N+](=O)[O-])cc(C(F)(F)F)cc1[N+](=O)[O-]
not listed: [5] | [8] | [19] | [20]
inactive: all other assays above

CC(C)=CCOc1c2occc2cc2ccc(=O)oc12
not listed: [6] | [18] | [19] | [20]
inactive: all other assays above

O=C1CN=C(c2ccccc2)c2cc(Cl)ccc2N1CC1CC1
active: [1] 16.3 µM
not listed: [7] | [8] | [9] | [13] | [19]
inactive: all other assays above

[CH3][Sn]([CH3])([Cl])[Cl]
not listed: [7] | [13] | [19] | [20]
inactive: all other assays above

CCOC(=O)C(Cl)C(C)=O (stereo not drawn)
active: [4] 24.8 µM
not listed: [5] | [11] | [19] | [20]
inactive: all other assays above

O=C(Nc1ccccc1)Nc1ccnc(Cl)c1
active: [7] 19.5 µM | [19] 43.3 µM | [13] 24.3 µM | [14] 4.33 µM
inactive: [1] | [2] | [3] | [5] | [6] | [18] | [10] | [15]

CCC(COC(=O)c1cc(OC)c(OC)c(OC)c1)(c1ccccc1)N(C)C (stereo not drawn)
active: [8] 26.8 µM
not listed: [7] | [13] | [19]
inactive: all other assays above

COP(=S)(OC)Oc1ccc([N+](=O)[O-])cc1Cl
active: [19] 6.86 µM
not listed: [8] | [11] | [12] | [14] | [16] | [17] | [20]
inactive: all other assays above

From PubChem BioAssay (Tox21)
